From PubChem BioAssay AID651640 (Broad Institute, 2012) come the findings set out here.

Molecules are shown by their SMILES. Several values for one entry are separate records, joined by “and”; a condition that tells them apart may be missing. Equal values may be shown once. The whole screen tested about 350,000 compounds, of which about 6,000 (1.7%) were called active. Another 5% or so got no clear call; they are omitted. Cut-off read from the data, not from the text of the source: active = CPE inhibition above about 20% (passing the limit was not always enough); inconclusive = no clear call, values can overlap the other calls; tested in BHK-21 cells. The sample as a whole holds a higher share of actives than the screen did. The source holds several records for some structures; these can differ, active in one and inactive in another.

The experiment can be described thus: protection of cells from dengue 2 killing – plate reader, single concentration, primary screen (AID 651640).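 Note: 0% = median of neutral control wells and 100% = median of positive control wells.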 As to conditions: DENV2-infected cells, cytopathic effect rescue, at 9.99 µM, stronger effect = higher value.
In the case of `Cn1cnc(S(=O)(=O)N2C[C@@H]3N[C@H](C2)C3c2ccc(-c3ccccc3F)cc2)c1` (stereo partly drawn), the CPE inhibition is 72.2% (active) and -4.36% (inactive).

For the compound `CN1c2ccc(-c3ccc(C#N)cc3)cc2[C@@H]2[C@@H](CCN2S(=O)(=O)c2cccc(F)c2)[C@@H]1CO`, the CPE inhibition is 2.27% (inactive).

On to `C[C@@H]1CN([C@H](C)CO)S(=O)(=O)c2ccc(C3=CCCC3)cc2O[C@H]1CN(C)C(=O)Nc1ccc2c(c1)OCO2`, for which the CPE inhibition was 21.4% (active).

Consider `CN1[C@@H]2CN(C(=O)C3CCCCC3)c3ccccc3[C@@H]2[C@@H]1CO`, for which the CPE inhibition is -5.31% (inactive).

On to `CN(C)C(=O)c1ccc(-c2ccc([C@H]3[C@@H](CO)N4C(=O)CN(C(=O)CC5CC5)C[C@@H]34)cc2)cc1`, for which the CPE inhibition was -1.06% (inactive).

Regarding `Cc1ccc(S(=O)(=O)N2[C@@H](c3cccc(Cl)c3)C(C(=O)O)=CC[C@H]2c2ccc(Cl)c(Cl)c2)cc1`, the CPE inhibition was 40% (active).

On to `CCCN1[C@H](C(=O)N2CCCCC2)[C@@H](CO)[C@@H]2Cn3c(ccc(-c4ccccc4F)c3=O)[C@@H]21`, for which the CPE inhibition was 0.279% (inactive).

Turning to `CS(=O)(=O)N1CC2(C1)[C@H](c1ccccc1)[C@@H](CO)N2C(=O)c1ccccc1`, the CPE inhibition is 0.143% (inactive).

Turning to `COc1cccc(S(=O)(=O)N[C@H]2C=C[C@@H](CC(=O)NCc3ccccc3)O[C@@H]2CO)c1`, the CPE inhibition was -4.65% (inactive).

As for `CCN1C(=O)[C@H]2[C@@H](c3ccccc3)N[C@]3(CCCN(Cc4ccc(C)cc4)C3=O)[C@H]2C1=O`, the CPE inhibition is -9.89% (inactive).

As for `CN1c2ccc(-c3cccc(C#N)c3)cc2[C@@H]2[C@@H](CCN2C(=O)C2CCC2)[C@@H]1CO`, the CPE inhibition was -11% (inactive).

As for `C[C@H](CO)N1C[C@H](C)[C@H](CN(C)C)Oc2ncc(C#Cc3ccc(F)cc3)cc2C1=O`, the CPE inhibition is -5.08% (inactive) and 2.36% (inactive).

With `C[C@@H]1CCCCO[C@H](CN(C)C(=O)Nc2ccc(C(F)(F)F)cc2)[C@H](C)CN([C@H](C)CO)C(=O)c2cc(NC(=O)Nc3ccc(C(F)(F)F)cc3)ccc2O1`, the CPE inhibition was 2.81% (inactive).

Consider `CO[C@@H]1CN(C)C(=O)c2ccc(NC(=O)NC(C)C)cc2OC[C@@H](C)N(C(=O)NC(C)C)C[C@H]1C`, for which the CPE inhibition was 9.11% (inactive).

For `COc1ccc(NC(=O)N(C)C[C@H]2OCCCC[C@H](C)Oc3ccc(NC(=O)c4ccncc4)cc3C(=O)N([C@H](C)CO)C[C@@H]2C)cc1`, the CPE inhibition was 21.4% (active).

Regarding `C[C@@H]1CCCCO[C@H](CN(C)C(=O)NC2CCCCC2)[C@H](C)CN([C@H](C)CO)C(=O)c2cc(NC(=O)Nc3ccc(F)cc3)ccc2O1`, the CPE inhibition is -5.97% (inactive).

With `CN(C)C(=O)c1cccc(-c2ccc([C@H]3[C@H](CO)N4C(=O)CN(C(=O)Cc5ccccc5)C[C@@H]34)cc2)c1`, the CPE inhibition is 4.14% (inactive).

As for `Cc1noc(C)c1CCC(=O)N1CCCC(CO)(Cc2ccccc2)C1` (stereo not drawn), the CPE inhibition was 7.18% (inactive).

As to `Cc1ccc(O)c(CCc2ccccc2)n1`, the CPE inhibition is 1.33% (inactive).

Take `CCCOC(=O)c1c(NC(=O)c2cnn3c2NC(c2ccccc2)CC3C(F)(F)F)sc2c1CCCC2` (stereo not drawn): the CPE inhibition was 84.1% (active).

As for `O=C(NCc1ccccc1)C1=C[C@@H](C2CCCCC2)C[C@@H](OCc2ccc(CO)cc2)O1`, the CPE inhibition was -6.36% (inactive) and 1.63% (inactive).

Turning to `CCC(=O)N1[C@@H](CO)[C@@H]2c3ccccc3N(C(=O)c3ccccc3F)C[C@@H]21`, the CPE inhibition was 26.9% (active).

On to `CC(C)c1nc2cc(C(=O)NC(C)c3cnn(C)c3)ccc2o1` (stereo not drawn), for which the CPE inhibition was 1.88% (inactive).

Regarding `C[C@H]1CN([C@@H](C)CO)C(=O)Cc2cc(NC(=O)Nc3cccc4ccccc34)ccc2O[C@@H]1CN(C)S(C)(=O)=O`, the CPE inhibition was -2.56% (inactive).

`Cc1ccc(S(=O)(=O)N(C)C[C@@H]2Oc3c(NC(=O)Nc4ccccc4)cccc3C(=O)N([C@H](C)CO)C[C@H]2C)cc1`: the CPE inhibition was 5.91% (inactive).

For `COCCNC(=O)C[C@H]1CC[C@@H]2[C@H](COc3ccc(NC(=O)Nc4cccc(F)c4)cc3C(=O)N2C)O1`, the CPE inhibition is -0.175% (inactive).

For the compound `C[C@@H]1CN([C@H](C)CO)S(=O)(=O)c2ccc(-c3ccncc3)cc2O[C@@H]1CN(C)C(=O)CN(C)C`, the CPE inhibition is -2.24% (inactive).

Turning to `CO[C@H]1O[C@H](CO)[C@@H](OC(=O)Nc2ccc(C(F)(F)F)cc2)[C@H](OC(=O)Nc2ccc3c(c2)OCO3)[C@H]1OC(=O)Nc1ccc2c(c1)OCO2`, the CPE inhibition was 3.41% (inactive).
